Compounds with a hit are over-represented: about 3.3% of the library has one in this group of screens.
MazEF act = activators of E. coli MazEF toxin-antitoxin RNase; FAM/BHQ RNA-DNA oligo cleavage fluorescence, 5 h; activation, % at 20 µM; 0.32% of 350,000 active; in the data active means activation above about 50%
Target sequence (P0AE70 whole entry, looked up): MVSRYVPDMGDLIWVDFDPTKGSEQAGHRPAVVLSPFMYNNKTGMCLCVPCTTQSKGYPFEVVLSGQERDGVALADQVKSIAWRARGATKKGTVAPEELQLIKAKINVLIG
BoNT-F LC inh = blocks Botulinum neurotoxin F light chain protease. Multiplex microsphere protease cleavage assay, flow cytometry. inhibition, % at 10 µM. 0.22% of 360,000 active. AID 588497; in the data active means inhibition above about 35%, passing the limit was not always enough; inconclusive means no clear call, values can overlap the other calls; further: plate controls were buffer without enzyme for full effect and enzyme alone for no effect
SSB-PriA inh = inhibitors of Klebsiella pneumoniae PriA binding to SSB C-terminal tail. AlphaScreen SSBct-PriA binding, biotinylated peptide. inhibition, % at 33 µM. 0.6% of 430,000 active; in the data active means inhibition mostly above about 37%, no sharp cut-off; inactive means mostly below about 20%;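 further: plate controls were negative control peptide for no effect and reference peptide for full effect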
BoNT A protease = blocks Botulinum neurotoxin A light chain protease; multiplex microsphere protease substrate cleavage, flow cytometry; inhibition, % at 10 µM; 0.17% of 360,000 active; AID 588499; further: plate controls were buffer without enzyme for full effect and enzyme alone for no effect
Anthrax LF inh2 = inhibitors of Bacillus anthracis lethal factor protease; inhibition, % at 10 µM; multiplex microsphere protease cleavage assay, LF; P15917; 0.12% of 360,000 active; AID 588501; further: plate controls were buffer without enzyme for full effect and enzyme alone for no effect
Autofluor counter = flagged as autofluorescent in microsphere protease counterscreen | fluorescence intensity (concentration not given with the values) | AID 624483 | compound autofluorescence counterscreen, microsphere flow cytometry; stronger effect = higher value | 3.1% of 360,000 active; in the data active means fluorescence intensity above about 16000; inconclusive means no clear call, values can overlap the other calls
An asterisk follows results filed as active; ? = inconclusive; . = no result given; ! = not confirmed by another sample. Unless noted, no stated cut-off is given here; in the data, active means inhibition above about 30%; inconclusive means no clear call, values can overlap the other calls; inactive means below that.

SMILES	MazEF act	BoNT-F LC inh	SSB-PriA inh	BoNT A protease	Anthrax LF inh2	Autofluor counter
Cc1cccc(CC2SC(=NN=Cc3ccco3)NC2=O)c1 (centres undefined)	.	.	-7.9	.	.	.
Cc1c(NC(=O)COC(=O)c2cc(-c3cccc4ccccc34)nc3ccccc23)c(=O)n(-c2ccccc2)n1C	61.6*	4.6	4.9	2.2	-1.1	2212
CCOc1ccc(S(=O)(=O)n2cc(-c3ccccc3)c(N)n2)cc1	16.3	-3.6	-15.9	-2.5	-3.0	23986*
Cn1c(=O)oc2cc(S(=O)(=O)NCCC(=O)NCCc3ccccc3)ccc21	-6.3	0.3	-13.5	-0.9	-2.3	20294*
O=C1NC(=O)C2(Cc3ccccc3N3CCOCC32)C(=O)N1c1ccccc1 (centres undefined)	-2.7	-0.1	2.4	1.2	-1.1	22770*
O=C(Cc1nc(=O)c2ccccc2s1)Nc1ccccc1	34.2	10.7	-0.1	9.7	-11.3	16611*
O=C(NC(=S)NNC(=O)c1ccccc1O)c1cccnc1	-3.4	-3.2	61.9*	-1.3	-1.1	4125
Cc1ccc(C(C(=O)NC2CCCCC2)N(Cc2ccccc2)C(=O)Cc2c[nH]c3ccccc23)o1 (centres undefined)	0.9	-1.9	2.8	-0.1	-2.8	2243
CNC(=O)/C=C/c1cccc(C(F)(F)F)c1	0.1	39.8*	-4.0	4.0	1.5	2221
COc1ccc(-c2cn3c(C)c(C(=O)Nc4ccncc4)sc3n2)cc1	16.0	-4.7	-4.8	0.2	-6.4	5751
Cc1cc(C)nc(SCC(=O)Nc2ccc(S(=O)(=O)NCCO)cc2)n1	3.7	-1.3	3.3	1.4	-0.5	23188*
COC(=O)c1ccc(S(=O)(=O)NCC2CCN(C(=O)Nc3ccc(F)cc3)CC2)cc1	.	.	21.0	.	.	.
COc1ccc([N+](=O)[O-])cc1NC(=S)N1CCc2ccccc2C1	.	.	-13.0	.	.	.
COC(=O)CC1NCCNC1=O (centres undefined)	3.4	3.9	-17.6	0.7	-8.1	9025
COc1ccc(N2CCCS2(=O)=O)cc1NC(=O)C(=O)NCc1cccs1	.	.	-7.0	.	.	.
O=C(NC(c1ccccc1)c1ccccc1)c1cc2ccccc2c(=O)s1	.	.	-15.0	.	.	.
Nc1nonc1-n1nnc(C(=O)N/N=C/c2ccc3c(c2)OCO3)c1CSc1ccccc1	72.1*	-2.3	.	-2.0	-0.1	4245
COc1ccc2oc(-c3csc(NC(=O)CN4C(=O)c5ccccc5C4=O)n3)cc2c1	.	.	-4.0	.	.	.
C=CCNC(=S)NNC(=O)c1ccccc1	-1.8	9.4	-5.8	-0.7	1.0	4488
CCOC(=O)N1CCc2c(nc(-c3ccc(F)cc3)n(CC(=O)Nc3c(C)cc(C)cc3C)c2=O)C1	.	.	-4.0	.	.	.
O=C(Nc1ccc(Nc2ccc(-n3cccn3)nn2)cc1)Nc1cccc(F)c1	.	.	36.0*	.	.	.
COC(=O)CC1SCCNC1=O (centres undefined)	2.4	-1.2	-6.0	-1.4	0.8	20974*
Cc1n[nH]c(=S)n1/N=C/c1ccccc1OCc1ccc(Cl)cc1	9.7	-1.8	.	?	0.8	19713*
CC(=NO)c1cc(Cl)cc(Cl)c1O	.	.	-10.0	.	.	.
CCC(=O)N(CCc1ccccc1)Cc1cc2cc3c(cc2[nH]c1=O)OCO3	-5.0	-4.1	-6.4	-2.8	-1.8	21744*
SMILES	MazEF act	BoNT-F LC inh	SSB-PriA inh	BoNT A protease	Anthrax LF inh2	Autofluor counter
Cc1ccc(-c2nc(CCN3C(=O)c4ccccc4C3=O)cs2)cc1	-10.2	-4.3	-12.4	?	-5.0	23490*
CCc1ccc(NC(=O)c2ccnc(C(C)(C)C)c2)cc1	2.4	-2.4	5.5	-1.1	-1.5	24202*
Cc1ccccc1NC(=S)N(Cc1ccccn1)Cc1ccccc1Cl	-4.4	-2.8	-9.5	0.4	1.9	3853
COc1ccc(C(=O)N2CCCc3ccc(N)cc32)cc1	.	.	-5.0	.	.	.
CCOC(=O)C1C(c2ccccc2Cl)NC(=O)N(C)C1(O)C(F)(F)F (centres undefined)	-3.2	-3.6	-14.7	-2.4	-5.4	16952*
COc1ccc(C2(C(=O)Nc3nncs3)CCCC2)cc1	-3.2	0.6	-11.5	1.0	-1.8	22722*
CCC(=O)Nc1cc(-c2nn(C)c(=O)c3ccccc23)ccc1OC	0.5	2.8	8.8	2.7	0.2	21426*
CC1CCN(c2cc(N3CCc4ccccc4C3)c(F)cc2[N+](=O)[O-])CC1	.	.	57.1	.	.	.
COc1ccc(OC)c(N)c1	-4.1	-88.4	74.3*	0.2	-17.7	2798
Cc1cccn2c(=O)c3c(nc12)N1CCc2ccccc2C1C1(C3)C(=O)NC(=O)N(C)C1=O (centres undefined)	1.9	-0.5	5.0	0.6	-3.2	19729*
O=C(CCCc1cccs1)NCCc1c[nH]c2ccccc12	7.7	-13.9	46.5*	-4.4	-9.0	3748
COc1ccc(N(Cc2cc(=O)[nH]c3ccccc23)C(=O)c2ccco2)cc1	2.7	0.5	-4.0	?	-2.8	20241*
CC(=O)Nc1ccccc1C(=O)OCC(=O)c1ccc2ccccc2c1	5.0	-0.8	-10.9	0.6	3.7	9706
CCOc1cccc2sc(N(CCCn3ccnc3)C(=O)c3ccc(Cl)s3)nc12	.	.	50.0*	.	.	.
CCCc1cc(=O)n2[nH]c(C(F)(F)F)nc2n1	2.6	-6.0	-4.3	0.4	-8.3	3903
COc1cc2[nH]c(=S)n(C3CC3)c(=O)c2cc1OC	1.5	-2.1	3.4	-1.2	-4.4	4301
CC(C)(C)OC(=O)NC1CCC(=O)CC1	.	.	6.0	.	.	.
O=C(c1ccco1)N(CCCn1ccnc1)c1nc2c(Cl)cccc2s1	.	.	64.3	.	.	.
O=c1cc(-c2cccs2)oc2ccc(Cl)cc12	4.0	-0.2	-22.9	-1.3	-0.9	22409*
COCCN1CCC(CNC(=O)C(=O)NCc2ccccc2Cl)CC1	.	.	-3.0	.	.	.
CCC(=O)Nc1ccc(SCC(=O)Nc2cc(Cl)ccc2OC)nn1	.	.	-9.0	.	.	.
COc1ccc(C(C)=O)cc1NC(=O)C1=NCCN1	.	.	-20.0	.	.	.
COc1ccc(-c2nn3c(-c4ccccn4)nnc3s2)cc1OC	4.5	1.9	1.5	?	0.8	19421*
CCOC(=O)c1c(CN2CCOCC2)oc2ccc(OC)cc12	-6.8	-5.3	-5.9	?	0.5	21090*
Cn1c(=O)oc2cc(S(=O)(=O)NCCC(=O)NCCc3ccc(Cl)cc3)ccc21	-5.5	0.7	-0.9	1.5	-9.3	19293*
CC1CC(C)CN(CC(=O)c2c[nH]c3ccccc23)C1 (centres undefined)	-26.4	35.7*	-0.9	1.7	-0.2	7467
C/C(=N\O)c1cc(Cl)cc(Cl)c1O	-8.4	?	.	1.6	34.5*	4650

Screens: PubChem, several laboratories
